hgDAF-12 ag: agonists of H. glycines DAF-12 nuclear receptor; HEK293 GAL4-hgDAF12 UAS-luciferase reporter, agonist luminescence; normalized to butyrate control; activation, % at 6.8 µM; 370,000 compounds, 1.8% hits;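 active = activation above a cutoff set at the mean of all screened compounds plus 3 SD, cut at about 10% in these data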
ssDAF-12 act: S. stercoralis DAF-12 activation, primary screen; 370,000 compounds, 1% hits; HEK293 ssDAF-12/GRIP1 lit1-tk-luc reporter, luminescence; % of 3 µM dafachronic acid response; activation, % at 6.8 µM; AID 652126;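 active = activation above the mean over all tested compounds plus 3 SD, cut at about 0.9% in these data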
hcDAF12 agonist: H. contortus DAF-12 activation, primary screen; 370,000 compounds, 1.4% hits; activation, % at 6.8 µM; HEK293 hcDAF-12 lit1-tk-luc reporter, luminescence; 0% DMSO, 100% Δ7-dafachronic acid;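 active = activation above the mean of all tested compounds plus 3 SD, cut at about 5.5% in these data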
DAX1 inh-1: inhibitors of DAX1 repression of SF-1 activated StAR promoter | HEK293T StAR-luciferase reporter, SF-1/DAX-1 repression relief | inhibition, % at 6.8 µM | 370,000 compounds, 1.1% hits | AID 652010;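 active = inhibition above the mean over all tested compounds plus 3 SD, cut at about 3.6% in these data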;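 also: higher inhibition means more luminescence from relief of DAX-1 repression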
DAX1 inh-2: NR0B1 (DAX1) inhibition; 340,000 compounds, 0.99% hits; inhibition, % at 6.75 µM; HEK293 Gal4-DAX1 luciferase reporter, luminescence;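 active = inhibition above the mean over all tested compounds plus 3 SD, cut at about 4.2% in these data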;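 also: inhibition shows as a rise in luminescence from relieved DAX1 repression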
AHR activator: activates the human aryl hydrocarbon receptor; P35869; AHR-responsive luciferase reporter cells, luminescence; activation, % at 5 µM; 320,000 compounds, 2.5% hits; in the data active = activation above about 47%
Target sequence (P35869 whole entry, looked up): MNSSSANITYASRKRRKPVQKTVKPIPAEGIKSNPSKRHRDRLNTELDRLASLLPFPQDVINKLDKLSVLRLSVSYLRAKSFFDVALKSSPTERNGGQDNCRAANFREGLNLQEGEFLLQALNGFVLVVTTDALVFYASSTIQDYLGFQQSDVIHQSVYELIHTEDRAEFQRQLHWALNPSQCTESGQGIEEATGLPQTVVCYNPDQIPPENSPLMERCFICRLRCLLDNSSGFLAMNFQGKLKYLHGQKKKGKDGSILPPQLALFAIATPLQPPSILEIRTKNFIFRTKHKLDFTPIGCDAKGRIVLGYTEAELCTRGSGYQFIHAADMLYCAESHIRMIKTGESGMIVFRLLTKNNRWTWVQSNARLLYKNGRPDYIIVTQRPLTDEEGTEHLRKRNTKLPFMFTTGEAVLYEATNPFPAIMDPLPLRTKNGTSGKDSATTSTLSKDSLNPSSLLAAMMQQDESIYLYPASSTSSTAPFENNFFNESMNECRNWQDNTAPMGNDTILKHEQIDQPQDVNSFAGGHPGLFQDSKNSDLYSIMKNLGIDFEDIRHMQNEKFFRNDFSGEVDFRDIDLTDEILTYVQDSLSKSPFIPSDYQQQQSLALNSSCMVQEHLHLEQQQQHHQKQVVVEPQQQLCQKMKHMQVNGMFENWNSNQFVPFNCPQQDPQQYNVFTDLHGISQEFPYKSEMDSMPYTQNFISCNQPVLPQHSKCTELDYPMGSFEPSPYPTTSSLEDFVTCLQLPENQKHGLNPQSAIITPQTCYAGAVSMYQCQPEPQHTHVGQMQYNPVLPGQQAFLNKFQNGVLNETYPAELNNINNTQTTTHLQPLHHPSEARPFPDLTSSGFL
Of the large screens only hits and unclear results are named; the others gave an inactive call. Shown are actives, neighbours in structure and some others; about 5.7% of the full set was active somewhere.

O=C(O)c1cccnc1Nc1ccc(Cl)cc1	none
COc1ccccc1C(=O)N/N=C/c1ccc(Cl)s1	AHR activator 49
CC1CCCCC1NC(=O)C(C)N1C(=O)c2ccccc2C1=O (stereo not drawn)	none
O=C1c2ccccc2NC(c2ccco2)N1/N=C/c1ccco1 (stereo not drawn)	none
O=C(N[C@H](Cc1ccccc1)C(=O)NCCN1CCOCC1)[C@H]1O[C@@H](n2ccc(=O)[nH]c2=O)[C@H](O)[C@@H]1O	none (no result: DAX1 inh-2, AHR activator)
COc1ccc(C(=O)OCCN2CCN(C3CN(Cc4cn(Cc5ccccc5Cl)nn4)S(=O)(=O)C3)CC2)cc1OC (stereo not drawn)	none (no result: DAX1 inh-2, AHR activator)
CCOC(=O)NC(=O)CSc1nc2ccc(OCC)cc2[nH]1	none
COc1ccc(OC)c2sc(NC(=O)c3ccc(S(=O)(=O)N(C)C)cc3)nc12	AHR activator 69
CCOC(=O)C1CSCCS(=O)(=O)N1Cc1ccccc1C (stereo not drawn)	none (no result: DAX1 inh-2, AHR activator)
O=S(=O)(NCCc1csc(-c2cccnc2)n1)c1cccs1	AHR activator 69
O=C1NC(c2ccccc2)CCO1 (stereo not drawn)	none
CC(C)C(=O)O/N=C1\CCS(=O)(=O)c2sccc21	DAX1 inh-2 6.2
CC(C)c1cccc(C(C)C)c1NC(=S)Nc1cccc(Cl)c1	DAX1 inh-2 5.7
Cc1cc(Br)ccc1NC(=S)N1CCOCC1	none
COC(=O)[C@]12C[C@H](CC(=O)NCC3CCCCC3)C(=O)N(CCC3=CCCCC3)C1=C[C@H](C(C)(C)C)O[C@@H]2C	none (no result: DAX1 inh-2, AHR activator)
S=c1nc(-c2ccccc2)oc2c1CCCC2	none
O=C(NCC(=O)N1CCCC(C(F)(F)F)C1)c1ccc(Br)o1 (stereo not drawn)	none
Cc1ccccc1NC(=O)CN1CCN(c2nc(-c3ccccc3)cs2)CC1	none (no result: DAX1 inh-2, AHR activator)
COc1cccc(NC(=O)CN(C)C(=O)c2cc3c(s2)CCCC3)c1	DAX1 inh-1 3.7
C[C@@H]1CNCCN1c1ccc(N2CCN(Cc3ccccc3)[C@@H](C)C2)c(C#N)c1	none (no result: DAX1 inh-2, AHR activator)
COc1ccccc1CNc1nc(Oc2cccc(F)c2)c2sccc2n1	none (no result: DAX1 inh-2, AHR activator)
N/C(=N\OC(=O)COc1ccc(Cl)cc1Br)c1cccnc1	hgDAF-12 ag 11
O=C(COC(=O)c1c[nH]c2ccccc12)NCc1ccccc1	DAX1 inh-2 4.7 (no result: AHR activator)
COC(/C=C/Nc1ccc(C)cc1)=C(C#N)C#N	hcDAF12 agonist 5.6
CCc1ccc2nc(N(CCN(C)C)C(=O)/C=C/c3cccs3)sc2c1	none (no result: hgDAF-12 ag, ssDAF-12 act, hcDAF12 agonist, DAX1 inh-1)
CCN(c1ccccc1)S(=O)(=O)c1ccc(C(=O)NC2CCN(Cc3ccccc3)CC2)cc1	none (no result: hgDAF-12 ag, ssDAF-12 act, hcDAF12 agonist, DAX1 inh-1)
CC(C)(C)OC(=O)NCc1ccccc1/C=C/S(=O)(=O)NCc1ccccc1	none (no result: DAX1 inh-2, AHR activator)
COc1ccc(N=c2cc(-c3ccc(OC)cc3)oc3ccccc23)cc1	ssDAF-12 act 1.0
O=C1COc2cc(S(=O)(=O)CCC(=O)N3CCCCC3)c(Cl)cc2N1	none
C[C@H]1[C@@H](OC(=O)NC2CCC2)CC[C@@]23CCCN2C(=O)CCC[C@@H]13	none (no result: DAX1 inh-1, DAX1 inh-2, AHR activator)
O=C(NCc1ccc(Cl)cc1)c1ccc(CSc2nc3ccncc3[nH]2)cc1	none
Cc1ccc2c(c1)c(C)c(C)n2CC(O)Cn1nc(C)cc1C (stereo not drawn)	AHR activator 60.8
COc1cc(NC(=S)NC(=O)c2cccs2)ccc1NC(=O)C(C)C	none
Cc1cc(C)c(C#N)c(SCc2nc3ccccc3c(=O)[nH]2)n1	AHR activator 51.4
O=[N+]([O-])c1ccc2c3n([n+]([O-])c2c1)CCN=C3c1ccc(Cl)cc1	AHR activator 48.1
CCOC(=O)n1ccc(C(=O)Nc2ccccc2F)n1	none
COC(=O)[C@@]1(C)[C@H]2C(=O)N(Cc3ccccc3)C(=O)[C@H]2[C@H]2CN=C(SCC(=O)c3ccccc3)N21	none (no result: AHR activator)
Cn1c(=O)c2nc(Cl)c(-c3ccccc3)nc2n(C)c1=O	none
CC(C)n1cnc2c(Nc3cccc(F)c3)nc(NCCO)nc21	AHR activator 66
COc1ccc(N=c2sc3ccccc3n2C)cc1	hgDAF-12 ag 11.1, hcDAF12 agonist 6.1, DAX1 inh-1 4.5, DAX1 inh-2 5.6
COc1ccc(C)cc1NC(=O)COC(=O)c1ccc2c(c1)OCO2	none
COCCCNC(=O)Cn1cnc2sc(C)c(S(=O)(=O)N3CC(C)CC(C)C3)c2c1=O (stereo not drawn)	none (no result: hgDAF-12 ag, ssDAF-12 act, hcDAF12 agonist, DAX1 inh-1)
COc1ccc(CNC(=O)c2ccc(Cl)c(NC3=NC4CS(=O)(=O)CC4S3)c2)cc1 (stereo not drawn)	hgDAF-12 ag 11
CCN(C(=O)Cn1c([N+](=O)[O-])cnc1C)c1ccccc1	ssDAF-12 act 1.5
CCOc1ccccc1C(=O)NC(C)c1ccc2c(c1)OCO2 (stereo not drawn)	AHR activator 52.5
Cc1sc2nc(CN3CCOCC3)nc(NS(=O)(=O)c3ccccc3)c2c1C	DAX1 inh-2 6.3
O=C1C2CSCN2C(=O)CN1CCCN1CCN(C(c2ccccc2)c2ccccc2)CC1 (stereo not drawn)	ssDAF-12 act 1.2
COc1cccc(/C=N/n2c(SC)nnc2-c2ccccc2)c1OC	AHR activator 61
O=C(Nc1cccc(F)c1)C1CCCN(C(=O)c2ccc(Cl)cc2)C1 (stereo not drawn)	AHR activator 51
Fc1ccccc1-n1cc(-c2ccccc2)[nH]c1=S	none
CCNC(=O)C(=O)Nc1ccc([N+](=O)[O-])cc1	DAX1 inh-2 4.7
CC(=O)c1cccc(NC(=O)NCc2ccc3c(c2)OCO3)c1	none
COc1ccc(-c2cnn3c4c(c(C)nc23)CCN4C2CCCC2)cc1OC	DAX1 inh-2 5.9
Cn1c(SCc2cccc(Br)c2)nnc1-c1ccccn1	none
Cc1nc2cc(N3CCCCC3)c(NC(=O)c3cccnc3)cc2c(=O)n1Cc1ccccc1	AHR activator 49
CC(C)(C)C(=O)Nc1ccc(-c2nnc3n2CCCCC3)cc1	none (no result: AHR activator)
Cc1nc(OCC(C)C)c2sc3nc4c(cc3c2n1)COC(C)(C)C4	none (no result: DAX1 inh-2)
CC(OC(=O)c1cccc(-n2cnnn2)c1)C(=O)NCc1ccccc1 (stereo not drawn)	none
CCOc1cc(N2CCOCC2)c(OCC)cc1NC(=O)c1[nH]c(C)c(C(C)=O)c1C	none
CC(C)Cn1c(=O)c2sccc2n2c(CCCC(=O)N3CCC(N4CCCCC4)CC3)nnc12	none
CCC1CCc2c([nH]c3ccccc3c2=O)O1 (stereo not drawn)	none
O=C(Nc1ccc(F)c(Cl)c1)Nc1csc2ccccc12	AHR activator 72.7
COc1ccc(C(=O)N=c2sccn2C)cc1	none
O=[N+]([O-])c1cccc(S(=O)(=O)/N=C(/Nc2ccccc2)c2ccccc2)c1	none
NNC(=O)c1ccc(Cn2cc(Br)cn2)cc1	none
